Assay results published in PubChem BioAssay (EPA / NIEHS).
“And” between values parts separate entries of the source, which are not always exact repeats. Identical values can stand only once. Records with an inconclusive call do not appear. A structure can be active in one record and inactive in another. The source made the active and inactive calls. The calls were made as follows: active = hit-call score of the fitted dose curve at least 0.9, where 1 is the maximum; inconclusive = response in the unintended direction; inactive = score below 0.9.

Target: Peroxisome proliferator-activated receptor gamma (Homo sapiens) (UniProt P37231)
Experiment: NVS_NR_hPPARg: NovaScreen (NVS) Nuclear Receptor Binding Assay for human Peroxisome Proliferator-activated Receptor gamma (PPARg) (AID 2283370)
Protocol: NVS_NR_hPPARg is a biochemical, single-readout assay that uses extracted gene-proteins in a cell-free assay. Measurements were taken 2 hours after chemical dosing in a 384-well plate.NVS_NR_hPPARg is one of one assay component(s) measured or calculated from the NVS_NR_hPPARg assay. It is designed to make measurements of fluorescent polarization, a form of binding reporter, as detected with fluorescence polarization signals by Fluorescence Polarization technology.Data from the assay component NVS_NR_hPPARg was analyzed into 1 assay endpoint. This assay endpoint, NVS_NR_hPPARg, was analyzed in the positive analysis fitting direction relative to DMSO as the negative control and baseline of activity. Using a type of binding reporter, loss-of-signal activity can be used to understand changes in the binding as they relate to the gene PPARG. Furthermore, this assay endpoint can be referred to as a primary readout, because the performed assay has only produced 1 assay endpoint. To generalize the intended target to other relatable targets, this assay endpoint is annotated to the nuclear receptor intended target family, where the subfamily is non-steroidal.
Binding assays used specific radioligands (tritiated, iodinated) with non-radioactive competitive displacement ligands in agonist or antagonist protocols (as indicated) and various reference compounds and inhibitors to titrate specific binding to receptors and transporters. Most enzyme assays (CYPs, kinases, phosphatases, proteases, HDACs) used recombinant protein and specific substrates (fluorescence mostly, some colorimetric and radioactive) and inhibitors, followed by a biochemical separation of substrate and product. All assays for the biochemical HTS were initially run in duplicate at a single concentration (10 uM for CYP450 assays and 25 uM for all others). […] Each assay was run with positive and negative controls, and concurrent controls on every plate. The follow-up (secondary) screen tested active chemical-pairs in concentration series, as well as a few additional assays not tested in the primary screen, some selected negative inactives, and several cases re-run in the concentration series for confirmatory purposes.

Sequence of Peroxisome proliferator-activated receptor gamma (Homo sapiens) (P37231 whole entry, looked up): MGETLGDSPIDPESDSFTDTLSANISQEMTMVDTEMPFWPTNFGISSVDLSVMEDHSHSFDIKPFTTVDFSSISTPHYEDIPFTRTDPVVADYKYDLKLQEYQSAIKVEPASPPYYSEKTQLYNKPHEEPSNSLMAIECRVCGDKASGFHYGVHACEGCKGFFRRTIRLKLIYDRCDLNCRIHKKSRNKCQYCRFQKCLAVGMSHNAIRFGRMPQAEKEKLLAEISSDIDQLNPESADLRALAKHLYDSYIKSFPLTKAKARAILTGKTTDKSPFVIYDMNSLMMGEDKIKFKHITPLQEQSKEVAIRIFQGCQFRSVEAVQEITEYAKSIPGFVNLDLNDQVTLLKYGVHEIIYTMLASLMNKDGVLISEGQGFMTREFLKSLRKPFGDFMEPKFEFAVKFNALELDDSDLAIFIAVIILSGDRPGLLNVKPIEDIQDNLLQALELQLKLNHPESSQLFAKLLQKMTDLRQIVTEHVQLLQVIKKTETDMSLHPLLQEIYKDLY

outcome, inactive:
C1CN(SSN2CCOCC2)CCO1
O=c1cc(-c2ccccc2)oc2ccccc12
O=S(=O)(O)c1ccccc1C=Cc1ccc(-c2ccc(C=Cc3ccccc3S(=O)(=O)O)cc2)cc1
CCCCCCCC/C=C\CCCCCCCC(=O)OCCO
CCCCCCCCCCOS(=O)(=O)O
CCCCC/C=C\C/C=C\CCCCCCCC(=O)OC
CCCCC/C=C\CCC=O
O=C(C(Cl)Cl)N1CCOC12CCCCC2
CC1=NN(c2cc(S(=O)(=O)O)ccc2Cl)C(=O)C1N=Nc1ccccc1 (stereo not drawn)
O=S1(=O)OC(c2ccc(O)cc2)(c2ccc(O)cc2)c2ccccc21
CC(=O)OC(C)C
CC(C)C1=CC2=CC[C@@H]3[C@](C)(CCC[C@@]3(C)C(=O)O)[C@H]2CC1
CCCCCCCCCCCCCOP(=O)(O)O

AC50, active:
CCCCCCCCCCOS(=O)(=O)O 15.6 µM
CCN(CCC#N)c1ccc(N=Nc2c(Cl)cc([N+](=O)[O-])cc2Cl)cc1 13.4 µM
CCCCCCCC/C=C\CCCCCCCC(=O)O 25 µM
CCCCC/C=C\C/C=C\CCCCCCCC(=O)OC 8.81 µM
CCCCCCCCO[C@@H]1O[C@H](CO)[C@@H](O)[C@H](O)[C@H]1O 36.5 µM
CC(C)c1ccc2c(C(C)C)cc(C(C)C)c(S(=O)(=O)O)c2c1 4.01 µM
Cc1ccc(N/N=c2\c(=O)cc/c(=N/Nc3ccc(S(=O)(=O)O)cc3)c2=O)c(C)c1 16 µM
CC/C=C\C/C=C\C/C=C\CCCCCCCC(=O)O 0.00769 µM
Oc1ccc(Cl)cc1Cc1cc(Cl)ccc1O 25 µM
CCCCC(CC)CCC(CC(C)C)OS(=O)(=O)O (stereo not drawn) 8.17 µM and 6.89 µM
